Source: ChEMBL document CHEMBL3988442, “University of Dundee, Small-Polar-MMV Screening Library” (2021)
Hit rate of the full screen: of about 69,000 compounds, about 950 (1.4%) showed an effect of 50% or more. Many of the other results were omitted from the sample, so strong results are more common in it than they were.

test system: Mycobacterium tuberculosis; experiment: Cornell M. t heat shock assay; format: functional, organism-based; set-up: dose or concentration left out as unconfirmed; note: in the data most compounds retested in dose-response had high values

SMILES	Percent Effect [%]
O=S(=O)(CCN1CCOC(Cn2cccn2)C1)C(F)(F)F (configuration not stated)	103.2
Cc1cc(F)ccc1N1CCC(N2C[C@@H](CN(C)C)[C@@H](CO)C2)CC1	101.8
O=C1C[C@H]2CC[C@@H](CN1)N2C(=O)CCCc1ccc(Cl)cc1	-2.57
Cc1nc(N2CCOCC2)nc2c1CCN(Cc1cccnc1)CC2.O=C(O)C(F)(F)F	5.04
CC(=O)NCCc1cc2nc(-c3ccncc3)ccn2n1	1.137
O=C(Nc1ccc(F)cc1)C1CSCN1 (configuration not stated)	55.12
O=C1C[C@H]2CC[C@@H](CN1)N2C1CCOCC1	-8.619
O=C(O)C(F)(F)F.O=C(O)C(F)(F)F.O=C1[C@H]2CN(Cc3ccccn3)C[C@H]2CN1c1ccsc1	-8.069
COc1ncccc1CN1C[C@@H]2COC[C@]2(CNS(C)(=O)=O)C1.O=C(O)C(F)(F)F.O=C(O)C(F)(F)F	-54.94
Cn1cc(CN2CCC[C@]3(C[C@@H](Oc4ccccn4)CO3)C2)cn1.O=C(O)C(F)(F)F.O=C(O)C(F)(F)F	27.52
COCCn1cc(C(=O)N2CCCC2c2cc(C)on2)c2ccccc21 (configuration not stated)	-20.39
CC1CCN(c2cncc(CCC3CCCN3)n2)CC1.Cl (configuration not stated)	-9.936
Cc1cccc(CN2C[C@@H]3COC[C@]3(CNC(=O)c3ccccc3)C2)n1.O=C(O)C(F)(F)F.O=C(O)C(F)(F)F	-15.75
Cc1ccc(C(=O)N2CCC3(CC2)CN(CCN(C)C)C(=O)O3)c(F)c1	97.5
O=C1C[C@H]2CC[C@@H](CN1)N2c1cc(-c2ccccc2F)nc2ccnn12	8.242
CCC1CN(C(=O)c2cccc(O)c2)CCC(=O)N1Cc1ccccc1 (configuration not stated)	3.275
Cc1ccn(CCC(=O)NCc2ccco2)n1	6.355
O=C(O)C(F)(F)F.O=C(O)C(F)(F)F.O=C1NC2(CCN(Cc3cccs3)CC2)CC1c1ccncc1 (configuration not stated)	-33.96
Cc1ccc2nnc(C(=O)NCC3CCCC3)nc2c1	103.3
CC(C)OCc1ncn2c1CN(Cc1ccc(F)cc1)CCC2.O=C(O)C(F)(F)F	-13.8
CCOC(=O)N1CC2(CCNCC2)c2cc(Cl)ccc21.Cl	-1.259
CC(C)(C)c1ccc(OCC(=O)O)c(CN2C[C@H]3C[C@H](O)C[C@H]3C2)c1	-6.021

SMILES	Percent Effect [%]
COCCN1CCC2(CCN(c3ncccn3)CC2)C1=O.O=C(O)C(F)(F)F	-21.42
CN(CCCO)Cc1cc(Cl)ccc1OCC(O)CN1CCCCCC1 (configuration not stated)	44.14
CCCN1CCC(c2nc3ccc(-c4ccccc4)cn3n2)CC1.O=C(O)C(F)(F)F	-8.011
COc1ccc(CN2CCCC(N3CCCC3)C2)cc1Cn1cncn1 (configuration not stated)	-42.58
Cc1cc(CCC(=O)Nc2nncs2)nc(C2CCCN2)n1.Cl (configuration not stated)	-11.36
Cc1cc(N(C)C)nc(C2CCCN2)n1.Cl.Cl (configuration not stated)	-13.2
CCc1c(C)nc2cc(C3CCN(Cc4ccncc4C)C3)nn2c1O (configuration not stated)	-4.904
COc1coc(C(=O)Nc2nc(C)cs2)cc1=O	66.21
COCCNC(=O)Cn1c(-c2ccc(Cl)cc2)nc(C)c(CCO)c1=O	50.09
Cc1cc(C(=O)N2CCC3(CC2)CN(CCN(C)C)C(=O)O3)nc(C)n1	14.38
Cc1noc(C)c1C(=O)N1C[C@@H]2COC[C@]2(COc2ccccn2)C1.O=C(O)C(F)(F)F	-29.95
CCCc1nc(N2CCCCC2)c2c(n1)c(C)nn2CC	-7.298
O=S(=O)(Cc1ccccc1)NCCNc1ccc(-n2cccc2)nn1	-9.655
CC(=O)N1N=C(c2ccccc2)OC1C(=O)NCCc1ccc(C)cc1 (configuration not stated)	30.4
Cc1ccc(C2NC(=O)c3cc(C(C)C)sc3N2)cc1 (configuration not stated)	19.82
CC(=O)N1N=C(c2ccco2)OC1C(=O)N(C)CCc1ccccc1 (configuration not stated)	-2.033
CC(C)CCN1C[C@H]2C[C@H](C(=O)N3CCCC3)[C@@H](C1)O2.O=C(O)C(F)(F)F	37.85
NC(=O)CC1CC2(CCNCC2)c2cc(F)ccc21.O=C(O)C(F)(F)F (configuration not stated)	15.23
CC(=O)N1CCC12CCN(Cc1ccco1)CC2.O=C(O)C(F)(F)F	-13.47
Cc1cccnc1NCCNc1cc(C(C)C)nc2ccnn12	97.5
Cc1ccc2c(n1)N(CCn1cccn1)CCN(C1CCOCC1)C2.O=C(O)C(F)(F)F.O=C(O)C(F)(F)F	-10.35
O=C(NCc1ccccn1)[C@@]12CCO[C@@H]1CCN(C1CCCC1)C2.O=C(O)C(F)(F)F.O=C(O)C(F)(F)F	40.27

SMILES	Percent Effect [%]
FC1(F)CCN(Cc2ccccn2)CC12CCN(c1cccnc1)C2.O=C(O)C(F)(F)F.O=C(O)C(F)(F)F.O=C(O)C(F)(F)F (configuration not stated)	-10.62
CN(C)S(=O)(=O)NCc1nc(-c2cccc(F)c2)c(-c2ccccn2)[nH]1	62.81
COCC(=O)N1CC[C@H]2O[C@@H](C)C[C@H]2C1	64.99
CN(C)C(=O)CN1CCCC2(CCN(c3ccsc3)C2=O)C1.O=C(O)C(F)(F)F (configuration not stated)	-10.79
CCN1C[C@@H]2CN(C(=O)c3cccn3C)C[C@@H]2C1=O	97.42
Cc1nc2[nH]cnc(NCCCN3CCOCC3)c-2n1	-13.88
COc1ccc(-c2n[nH]cc2CNC2CCN(C3CC3)CC2)cc1.Cl	-33.63
Cc1nc(N2CCCC2)nc2c1CCN(Cc1ccoc1)CC2.O=C(O)C(F)(F)F	64.12
CNC(=O)c1cccc(CNC(C)c2ccc(F)cc2N(C)C)c1 (configuration not stated)	101.5
CN(C)C(=O)[C@H]1C[C@@H]2CCN(Cc3ccoc3)C[C@@H]2O1.O=C(O)C(F)(F)F	36.25
O=C(CCc1ccccc1)NCC1CCN(Cc2ccsc2)CC1	-20.67
O=S(=O)(CCN1CCCC1Cn1cccn1)c1ccccc1 (configuration not stated)	15.63
Cc1cc(NC(=O)C(C)N2CCCN(c3nccs3)CC2)on1 (configuration not stated)	10.96
CN(C)c1nccc(N2CCO[C@H]3CN(Cc4nccn4C)C[C@H]32)n1.O=C(O)C(F)(F)F	-13.16
O=C(Nc1ccccc1)[C@H]1C[C@@H]2CN(S(=O)(=O)c3ccccc3)C[C@H]1O2	3.672
CC(=O)Nc1nc(CN2CCCC2Cn2cccn2)cs1 (configuration not stated)	-5.465
CC(C)NC(=O)N1CC[C@H]2[C@H]1CCN2c1ncccn1.O=C(O)C(F)(F)F	-6.623
CC(C)N1CCO[C@H]2CN(C(=O)c3ccsc3)C[C@H]21.O=C(O)C(F)(F)F	-22.87
CN(C)C(=O)Cn1c(C2CC2)c(CN2CCC(O)CC2)c2cccnc21.Cl	-13.49
CN(C)Cc1cc(=O)n2c(n1)CN(CC1CC1)CCC2	-15.16
COc1cccc(C(O)CNC(=O)CC2CCCCC2)c1 (configuration not stated)	9.16
O=C(Nc1ccc(Cl)cn1)c1nn(C2CCS(=O)(=O)C2)c2c1CCCC2 (configuration not stated)	11.75

SMILES	Percent Effect [%]
CC(=O)c1ccc(NC(=O)N[C@H](C(=O)O)C(C)C)cc1	-1.764
CN(Cc1cn2c(n1)CN(CC1CC1)CC2)Cc1ccco1.O=C(O)C(F)(F)F.O=C(O)C(F)(F)F	9.036
CCc1cc(N(C)Cc2ccncn2)n2nc(C)c(C)c2n1	89.97
Cc1noc(C)c1CN1C[C@@H]2COC[C@@H](C(=O)N3CCCCO3)[C@@H]2C1.O=C(O)C(F)(F)F	-3.514
Cc1cccc(CN2C(=O)CCC23CCNCC3)n1.O=C(O)C(F)(F)F.O=C(O)C(F)(F)F	-5.538
CCOC1COC2(CCN(Cc3ccc(C)cc3)CC2)C1.O=C(O)C(F)(F)F (configuration not stated)	-2.769
CS(=O)(=O)N[C@@H]1CN(C(=O)c2cccnc2)[C@@H]2CCCO[C@@H]21.O=C(O)C(F)(F)F	-22.75
CCCC(=O)N(CCCN1CCOCC1)c1nc2c(Cl)cccc2s1.Cl	25.9
Cc1cnc(Nc2nccnc2C2CCN(C)CC2)s1	16.42
O=C(CC1CC1)N1CCC2(COCc3cnc(N4CCOCC4)nc32)C1 (configuration not stated)	6.453
COc1cccc(CN2C[C@@H]3COC[C@]3(CN3CCOCC3)C2)c1.O=C(O)C(F)(F)F.O=C(O)C(F)(F)F	-20.77
CN(Cc1nc2ccccc2c(=O)[nH]1)C[C@@H]1CCCN2CCCC[C@H]12	44.63
CCS(=O)(=O)N1CCN(CCOC)c2ncccc2C1	7.581
CCOCCCn1c(NC(=O)c2ccnc(C)n2)nc2ccccc21	94.99
CN(C)c1ncc(-c2cccc(C(N)=O)c2)c(C2CNCCO2)n1.Cl (configuration not stated)	-21.53
COCCNC(=O)[C@H]1CO[C@H]2CCN(Cc3cccs3)C[C@H]2C1	78.89
CNc1ncc(-c2ccc(NC(=O)[C@@H]3CCCCN3)cc2)cn1	-9.316
Cc1ccc(C)c(S(=O)(=O)NCCNc2ccc(-n3cccc3)nn2)c1	35.9
NCC(c1ccccc1)N1CCc2sccc2C1 (configuration not stated)	4.411
O=C(Cc1ccncc1)N1CCC2(CC1)CC(c1ccccc1)CO2.O=C(O)C(F)(F)F (configuration not stated)	53.05
Cc1cc(Nc2ccccn2)nc(C2CCCN(CCO)C2)n1.O=CO (configuration not stated)	-14.49
